Shown are actives, neighbours in structure and some others; about 3.7% of the full set was active somewhere.
tim10-1 inh – tim10-1 yeast growth inhibition | S. cerevisiae tim10-1 ts strain growth, BacTiter-Glo, 24 h | inhibition, % at 20 µM | 2.2% of 330,000 active;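 active = inhibition of at least 40%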;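 also: mutant grown at 25 °C; 0% = DMSO wells with yeast and 100% = wells holding no yeast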
TIM10 inh – inhibits growth of TIM10 yeast strain; S. cerevisiae TIM10 strain growth, BacTiter-Glo luminescence, 24 h; inhibition, % at 10 µM; 1.4% of 330,000 active; AID 463195;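 active = inhibition of 40% or more at the single tested concentration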;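 also: wild-type TIM10 isogenic control strain grown at permissive 25 °C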
tim23-1 inh – growth inhibitors of tim23-1 mutant yeast; S. cerevisiae tim23-1 growth, BacTiter-Glo luminescence, 24 h; inhibition, % at 20 µM; 1.3% of 330,000 active; AID 463212;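 active = growth inhibition of the mutant yeast at or above 50%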;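 also: temperature-sensitive mutant grown at 25 °C; plate controls were DMSO-treated mutant yeast for no effect and medium wells lacking yeast for full effect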
PfHsp90 set2 – inhibits growth of yeast expressing Plasmodium falciparum Hsp90; S. cerevisiae expressing PfHsp90, BacTiter-Glo ATP, 48 h; yeast lacking PDR1 and PDR3 efflux regulators; inhibition, % at 9.4 µM; 0.32% of 310,000 active; AID 504621;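 active = every replicate shows inhibition above about 80%, whatever the replicate mean, limit read from the data; inconclusive = mean inhibition reaches the set limit but some replicate falls short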;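 also: 0% = DMSO neutral controls and 100% = 20 µM radicicol positive controls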
V-ATPase pH – alters yeast V-ATPase proton transport | S. cerevisiae, pHLuorin cytosolic pH fluorescence | response, % at 10 µM | 0.37% of 350,000 active | AID 504577; in the data active = response mostly above about 7.3%, no sharp cut-off; inactive = mostly below about 5.4%; also: actives read high
tim10-1 confirm – tim10-1 yeast growth inhibition, confirmed | AID 463213 | shares compounds with tim10-1 inh | S. cerevisiae tim10-1 ts strain growth, BacTiter-Glo, 24 h | 56% of 7,400 active | inhibition, % at 20 µM;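 active = inhibition of yeast growth at or above a set limit in either of two repeat tests at 20 µM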;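 also: tim10-1 mutant grown at permissive 25 °C to find synthetic lethal compounds; 0% = DMSO yeast wells and 100% = medium wells without yeast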
The depositor's hits bear a star; ? = inconclusive; · = no result shown; ! = not confirmed by another sample.

SMILES	tim10-1 inh	TIM10 inh	tim23-1 inh	PfHsp90 set2	V-ATPase pH	tim10-1 confirm
CC(C)Cc1ccc([C@H](C)C(=O)O)cc1	-11.3	-1.5	7.1	5.4	-0.9	·
CC1(C)CCc2cc(S(=O)(=O)N3CCN(S(=O)(=O)c4c(F)cccc4F)CC3)ccc2O1	-3.3	-8.4	-9.8	3.0	1.7	·
COC1=CC(=O)C=C(OC)C1=O	·	·	·	4.1	-6.3	·
CCCC(=O)Nc1nnc(/C=C/c2ccc(OC)cc2)s1	-3.0	11.1	10.6	-5.3	-0.2	·
N#CCC1c2ccccc2CCN1C(=O)Nc1ccc(C(F)(F)F)cc1 (stereo unspecified)	46.4*	33.9	37.3	-9.4	2.8	40.8*
COc1cccc(NC(=O)C2C3CCC4C(CCC32)C4(Cl)Cl)c1 (stereo unspecified)	42.0*	1.5	11.0	-70.7	0.7	28.6
CC(C)(C)NC(=O)C[C@H]1C[C@H](C(=O)N2CCCCC2)[C@@]2(C)c3[nH]c4ccc(Cl)cc4c3CCN2C1=O	15.4	4.0	36.0	5.9	-0.1	·
CCOc1cc(C2Nc3cccc4cccc(c34)N2)ccc1O	50.9*	32.1	37.3	-5.7	1.1	29.4
O=C(NC(c1cccnc1)C(F)(F)F)c1cc(COc2ccc3c(c2)CCCC3)on1 (stereo unspecified)	41.8*	4.8	36.5	6.1	0.5	13.9
CCN(CC)CCNC(=O)C(Cl)=C1C(Cl)=C(Cl)C(Cl)=C1Cl	·	·	·	2.5	4.4	·
Cc1ccc(NC(=O)CSc2nncn2N)cc1C	1.6	-3.8	-9.4	-9.7	0.3	·
COc1cc(C(C#N)N2N=C(c3ccccc3)CC2c2ccccc2)ccc1O (stereo unspecified)	43.1*	21.9	37.0	18.9	-2.9	19.2
Nc1c(-c2ccccc2)cnn1-c1cccc(Cl)c1	-55.6	-56.9	34.2	-1.8	3.9	·
FC(F)(F)c1cc(-c2ccccc2)nc(NCc2cccnc2)n1	12.7	20.6	-0.4	-20.1	20.0*	·
CC(=O)c1ccc2noc(-c3ccccc3)c2c1	-4.8	-4.6	3.7	4.9	3.1	·
COCCNC(=O)CCC1CCN(Cc2ccc(-c3ccccc3)cc2)CC1	-10.4	7.6	1.8	3.8	2.8	·
CCOC(=O)C1=C(N)N2C(=O)C(C)SC2=C(C(=O)OC)C1c1ccccc1OC (stereo unspecified)	24.8	-15.3	-16.1	133.4*	-4.6	·
Cc1ccccc1NC(=S)NCc1ccc2c(c1)OCO2	18.8	14.2	40.9	·	2.4	·
O=S(=O)(Cc1ncc(C(F)(F)F)cc1Cl)c1ccccc1	-4.1	-5.7	2.4	15.6	-3.3	·
CCCc1nc([N+](=O)[O-])c(S(=O)(=O)c2ccccc2)n1CC(C)C	50.5*	20.7	31.6	11.3	0.5	26.1
O=C(CS(=O)(=O)c1ccc(Cl)cc1)NCc1ccccc1	21.4	-4.3	17.7	-4.9	-2.5	·
O=C1C2C3C=CC(CO)(O3)C2C(=O)N1c1ccc(-c2ccccc2)cc1 (stereo unspecified)	95.0*	38.3	42.6	·	·	97.0*
COc1cccc(N2CCN(C3CC(=O)N(c4ccc(F)c(Cl)c4)C3=O)CC2)c1 (stereo unspecified)	40.9*	28.1	46.6	-4.7	-1.3	25.6
C=CCN(c1ccccc1OC)S(=O)(=O)c1cccc(C(=O)NCc2cccs2)c1	14.5	5.3	28.5	9.1	0.2	·
Cc1cc(C)nc(Sc2ccc([N+](=O)[O-])cc2[N+](=O)[O-])n1	47.1*	9.4	42.7	-26.6	2.3	30.2*
SMILES	tim10-1 inh	TIM10 inh	tim23-1 inh	PfHsp90 set2	V-ATPase pH	tim10-1 confirm
CCC(=O)Nc1ccc(NC(=O)c2cc3ccccc3o2)cc1	0.9	6.3	29.6	-12.6	-1.7	·
COc1ccc(N2C(=O)c3ccccc3C(C)(C)C2=O)cc1	23.2	26.7	45.4	-7.4	-5.8	·
CCOc1ccccc1Nc1nnc(C)c(=O)[nH]1	1.1	-16.8	-5.0	·	14.8*	·
CN(C(=S)NC(=O)c1ccc(Cl)cc1)C1CCCCC1	42.2*	31.0	24.1	6.9	-2.6	10.5
CCOC(=O)C1CCN(c2cc3c(cc2NC(=O)c2ccccc2Cl)n(C)c(=O)n3C)CC1	48.7*	2.5	32.9	-23.4	-0.2	-3.8
CCc1c(C)[nH]n(-c2nc(-c3ccccc3)cs2)c1=O	49.7*	17.6	33.5	21.4	1.0	31.1*
Cc1nn(Cc2c(F)c(F)c(F)c(F)c2F)c(C)c1NC(=O)c1ccc(COc2ccccc2Cl)o1	46.4*	38.5	29.9	·	1.8	31.6*
CC(=O)Nc1ccc(NC(=O)COc2ccc(S(=O)(=O)N3CCCC3)cc2)cc1	-15.2	-4.9	-3.9	14.2	1.3	·
COc1ccc(C(=O)CSc2nc3nn(-c4ccccc4)c(=O)c-3c3n2CCCCC3)c(OC)c1	·	·	·	·	0.1	·
CCOc1ccccc1NC(=O)COC(=O)C1COc2ccccc2O1 (stereo unspecified)	·	·	·	·	-2.8	·
Cc1nc(NC(=O)c2ccccc2)sc1-c1cc(C(=O)O)nn1Cc1ccccc1	·	·	·	·	2.5	·
COC(=O)c1sc(NC(=O)c2ccc(Cn3cc(Cl)cn3)o2)c(C#N)c1C	44.4*	13.2	19.6	-17.5	-1.2	30.0*
O=C1[C@@H]2[C@@H]3C[C@@H]([C@H]4ON=C(c5ccc(Cl)cc5Cl)[C@@H]34)[C@@H]2C(=O)N1C1CCCCC1	52.0*	13.5	41.1	-0.9	-0.5	33.6*
COc1ccc2nc(N/C(N)=N/C(=S)Nc3ccccc3)nc(C)c2c1	49.9*	37.4	44.4	-51.1	-2.4	19.4
CC(=O)N(\C=C/C=C/C=C1\Sc2ccccc2C1=O)c1ccccc1	40.8*	32.6	29.3	-3.3	-0.4	46.5*
O=C(CN1C(=O)/C(=C\C=C\c2ccccc2)SC1=S)Nc1ccc(F)cc1	40.1*	13.8	6.7	-20.8	7.8	23.4
O=C(OC1CCCCC1=O)c1cccc(S(=O)(=O)N2CCCCC2)c1 (stereo unspecified)	43.4*	23.0	46.7	-17.2	0.2	22.5
CN(C(=O)CSC1=NCCS1)c1ccccc1	7.9	16.7	7.7	4.6	0.3	·
CCOc1cccc2sc(N(CCN(C)C)C(=O)/C=C/c3cccs3)nc12	47.0*	25.9	35.2	2.8	2.9	32.3*
CC1CCc2c(sc(NC(=O)Cn3nc(C(F)(F)F)c4c3CCCCC4)c2C#N)C1 (stereo unspecified)	-0.7	-0.4	16.5	-11.5	-0.5	·
Cc1cccc(C)c1NC(=O)COC(=O)CN1C(=O)C2CCCCC2C1=O (stereo unspecified)	-13.8	6.3	-4.2	-24.2	-1.1	·
COc1ccccc1C(=O)NCCC(=O)Nc1cccc(S(=O)(=O)N2CCCC2)c1	-0.2	5.1	-6.5	·	0.8	·
O=C1/C(=C/c2ccccc2)SC(=S)N1CC(=O)N1CCCCC1c1cccnc1 (stereo unspecified)	46.9*	17.1	46.5	10.7	3.0	16.1
CC(C)(C)c1ccc(OCCOc2ccc(C(C)(C)C)cc2NC=O)c(NC=O)c1	46.9*	21.6	43.4	-18.0	-0.1	20.2

Screening results deposited in PubChem by several laboratories.
